From PubChem BioAssay AID435000 (NMMLSC, 2010)
Some of the results follow. A number with no mark means an inactive call.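 Rule for the calls: active = fluorescence response below 15%; inactive = the rest.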

Assay: yeast superoxide dye artefact check – S. cerevisiae BY4741, flow cytometry, artefact control for yeast caloric restriction mimetic project (AID 435000);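 note: percent of the mean fluorescence averaged over all compound wells on the plate; lower means stronger quenching of DHE signal or ROS scavenging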
Conditions: S. cerevisiae BY4741, DHE fluorescence, at 10 µM, hits give low values

| Structure (SMILES) | fluorescence response |
| --- | --- |
| O=C(CSCc1ccccc1)Nc1ccccc1 | 111% |
| Cn1c(Nc2ccccc2)cc(=O)n(C)c1=O | 113% |
| CC(=O)NC1=NN(C(C)=O)C(C)(CCS(=O)(=O)c2ccc(Cl)c(Cl)c2)S1 (configuration not stated) | 112% |
| CCn1c2ccccc2c2cc(CC(N)=O)ccc21 | 105% |
| CC(=O)C[C@@H](O)CC(=O)[C@H]1OC(=O)CCCCCCc2ccccc21 | 113% |
| CCN(CC)c1ccc(NC(=O)CN2CCN(c3ccccn3)CC2)cc1 | 95.7% |
| CNC(=O)c1cccc2nc3ccccc3nc12 | 105% |
| CSc1sc(C(=O)NNC(=O)c2ccc(Cl)cc2)c2c1C=CCC2 | 92.4% |
| O=C(Nc1ccccc1N1CCCC1)c1ccc2ccccc2c1 | 103% |
| Cc1cc(=O)n2[nH]c(-c3cccc(Cl)c3)cc2n1 | 92.6% |
| CCN(CC)C(=O)CSc1nnc(-c2cccc(OC)c2)o1 | 110% |
| COC(=O)CNC(=O)c1ccc(OC2CCN(C(=O)C3CC3)CC2)cc1 | 113% |
| Cc1ccccc1NC(=O)NCC1CCN(Cc2cccc(Cl)c2)CC1 | 101% |
| Cc1ccc(-c2nnc(Nc3ccc(C(=O)N(C)C)cc3)c3ccccc23)cc1S(N)(=O)=O | 113% |
| Cc1ccc(-c2nc(CSCC(=O)NC3CCN(Cc4ccccc4)CC3)c(C)o2)cc1 | 94.6% |
| O=C(CN1CCN(c2ccccn2)CC1)Nc1ccc(Br)cc1 | 97% |
| COc1cc(-c2nnn(CC(=O)NCc3ccccc3)n2)cc(OC)c1OC | 99.2% |
| COc1ccc(C)cc1S(=O)(=O)Nc1cccc(Cl)c1Cl | 102% |
| Cc1ccc(NC(=O)Cn2nc(C)c3ccccc3c2=O)c(C)c1 | 110% |
| O=[N+]([O-])c1ccc2c(c1)Nc1nc3ccccc3nc1N2 | 92.7% |
| Cc1ccc(-c2nc(CS(=O)CC(=O)N3CCN(c4ncccn4)CC3)c(C)o2)cc1 (configuration not stated) | 95.7% |
| COc1ccc(CCNC(=O)c2ccccc2-c2ccccc2C(=O)O)cc1OC | 110% |
